The text below walks through data of PubChem BioAssay (EPA / NIEHS).

Results filed as inconclusive are left out. Active and inactive are the calls of the source. Rule for the calls: active = hit-call score of the fitted dose curve at least 0.9, where 1 is the maximum; inconclusive = response in the unintended direction; inactive = score below 0.9.

A short description of this assay: ACEA_ER_80hr: ACEA Biosciences xCELLigence Real-Time Cell Analysis on Estrogen Receptor Agonism for Proliferation (AID 2282667). Conditions: T47D proliferation, impedance (xCELLigence), 80 h. Put shortly:
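Impedance readout (RT-CES) of T47D proliferation at 80 h post-dose; gain of signal vs DMSO baseline. Compounds: 8 conc, 1:4 serial, top 100 uM final, ≤0.5% DMSO; biological duplicate.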
Take `O=C(CCl)CCl`: the outcome was inactive. Still for that read-out and setting: the value for `C=C(C)C#N` was “inactive”. With `O=C(O)Cc1ccccc1`, the outcome was inactive.

Take `CCC(C)c1cccc(C(C)CC)c1O` (stereo not drawn): the call was inactive. Still for that read-out and setting: as for `Nc1cccc(Cl)c1`, the entry is “inactive”. For the molecule `CN(CCCC(=O)c1cccnc1)N=O`, the result was inactive. Still for that read-out and setting: the value for `CC(C)CCCCCCOC(=O)c1ccccc1C(=O)OCCCCCCC(C)C` was “inactive”; that for `COP(=S)(OC)Oc1cc(Cl)c(Cl)cc1Cl` was “inactive”; that for `Clc1nc(Cl)nc(Cl)n1` was “inactive”.

As for `CCSC(C)CC1CC(=O)C(C(CC)=NOC/C=C/Cl)=C(O)C1` (stereo not drawn), the molecule was classed as inactive. Same read-out and setting: the value for `CCNc1nc(NC(C)(C)C)nc(SC)n1` was “inactive”; that for `ClCc1cccnc1` was “inactive”.

On to `CCOP(OCC)OCC`, for which the molecule was classed as inactive. Regarding `CCC[CH2][Sn]([CH2]CCC)([CH2]CCC)[O]C(=O)c1ccccc1`, the outcome was inactive. Turning to `O=C/C=C/c1ccccc1`, the molecule was classed as inactive. Consider `O=[N+]([O-])c1ccc(O)c([N+](=O)[O-])c1`, for which the half-maximal activity concentration (AC50) is 75.8 µM (active). In the case of `O=C1C(Cl)=C(Cl)C(=O)c2ccccc21`, the outcome was inactive. Same read-out and setting: the value for `C=CC#N` was “inactive”; that for `O=C(NCO)NCO` was “inactive”. For the molecule `Cl/C=C/Cl`, the molecule was classed as inactive. The same measure, in the same setting: as for `CC(Br)C(=O)O` (stereo not drawn), the entry is “inactive”; as for `C=CCc1ccc(OC)cc1`, “inactive”; as for `O=Cc1cccc(Oc2ccccc2)c1`, “inactive”.

With `COP(=S)(OC)Oc1ccc(Sc2ccc(OP(=S)(OC)OC)cc2)cc1`, the half-maximal activity concentration (AC50) was 0.0233 µM (active). Consider `CCOP(=S)(OCC)SCCS(=O)(=O)CC`, for which the molecule was classed as inactive. Still for that read-out and setting: the value for `C[C@H]1O[C@@H](O[C@H]2[C@@H](O)C[C@H](O[C@H]3[C@@H](O)C[C@H](O[C@H]4CC[C@@]5(C)[C@H](CC[C@@H]6[C@@H]5CC[C@]5(C)[C@@H](C7=CC(=O)OC7)CC[C@]65O)C4)O[C@@H]3C)O[C@@H]2C)C[C@H](O)[C@@H]1O` was “inactive”. Regarding `Oc1ccc(-c2ccccc2)cc1`, the AC50 is 10.5 µM (active).

With `N#CCc1ccc(Cl)cc1`, the molecule was called inactive.

On to `COS(=O)(=O)c1ccc(C)cc1`, for which the call was inactive. Still for that read-out and setting: as for `CCCCC(CC)CO[N+](=O)[O-]` (stereo not drawn), the entry is “inactive”. For the molecule `CCc1ccccc1N`, the molecule was classed as inactive.

For `COc1ccc(C=O)cc1OC`, the AC50 is 15.7 µM (active). With `NC(=S)Nc1ccccc1`, the molecule was called inactive.

Broadly, the AC50 is the concentration giving half of the maximal activity seen.
